Here are results for 5 molecules from PubChem BioAssay.

Several values for one entry are separate records, joined by “and”; a condition that tells them apart may be missing. Equal entries are not always repeated. Activity calls are given as the source filed them.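 Rule for the calls, unless noted: active = inhibition at or above 50% relative to wild type and mutant plate controls; inactive = inhibition below 50%.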

Test [1] can be described thus: inhibitors of TNFa-induced NFkB p65 translocation, primary screen, imaging, HUVEC, MLSMR starter and 10KST1 sets (AID 438;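 active = inhibition above 20% together with a positive visual image hit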;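 note: compound added about 3h40 before a 20 min TNFalpha stimulation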;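 for inhibition: signal is the nuclear over cytoplasmic p65 intensity ratio per well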). The settings on record: HUVEC TNFa-induced p65 nuclear translocation; cell count: measured here: nuclei count (cytotoxicity indicator), at 2.08 µM; inhibition: at 2 µM, stronger effect = higher value, 0% TNFa-plus-vehicle, 100% no-TNFa wells.
A short description of test [2]: inhibitors of mutant huntingtin aggregation, primary screen, imaging, exon1htt(103Q)mCFP cells, high-content imaging (AID 483;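 active = visual image review flags a hit and inhibition of aggregation exceeds 20%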;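 note: compound exposure lasted 3 days before fixation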;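 for nuclei count: percent of the per-plate median nuclei count of sample wells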). The settings on record: exon1htt(103Q)mCFP cell line, aggregate imaging, at 2 µM; inhibition of aggregation: stronger effect = higher value; nuclei count: measured here: cell count, toxicity.
Test [3] in a line: inhibitors of E-selectin induction by TNFa, primary screen, imaging, HUVEC, immunofluorescence, MLSMR starter and 10KST1 sets (AID 487;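 active = visually confirmed hit in the image check and inhibition above 20%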;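 for inhibition: signal is fraction of cell area covered by stained E-selectin grains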;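 for nuclei count: 100% = median nuclei count of all wells on the same plate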). The following applies: HUVEC TNFalpha-induced E-selectin immunofluorescence imaging, at 2 µM; inhibition: stronger effect = higher value; nuclei count: measured here: cell number, toxicity.
A short description of test [4]: DUSP6 inhibitors restoring Erk phosphorylation by chemical complementation, primary imaging in DUSP6-transfected HeLa (AID 609;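 active = compounds giving at least 50% inhibition in the cell-based MKP-3 phosphatase rescue imaging test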;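 for inhibition: phospho-Erk level distribution per well compared with pooled transfected vehicle control wells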). The following applies: HeLa MKP-3 transfected, phospho-Erk imaging KS statistic, at 10 µM, cells stimulated with TPA for 15 min.
Test [5] concerns the target Dual specificity protein phosphatase 6 (Homo sapiens) (UniProt Q16828). The test is described as above. The following applies: HeLa MKP-3 transfected, phospho-Erk imaging KS statistic; at 10 µM; stronger effect = higher value; cells stimulated with TPA for 15 min.
Test [6] deals with Voltage-gated potassium channel subunit beta-2 (Rattus norvegicus) (UniProt P62483). The experiment in a line: KvBeta enzyme negative modulators, primary screen, biochemical, NADPH fluorescence (AID 622;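 active = fluorescence slope higher than the sample average by over 3 SD, cut at about -0.22 in these data, passing the limit was not always enough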;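 note: slope of raw intensity against log time taken from 70 to 1610 s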). The following applies: recombinant KvBeta, 4-cyanobenzaldehyde reduction, at 10 µM, stronger effect = higher value.
The target is the same in test [7]. The experiment in a line: KvBeta positive modulators, primary screen, biochemical, NADPH fluorescence (AID 623;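 active = NADPH fluorescence slope more negative than the mean of all samples by about 3 SD, 99.7% confidence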;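 note: fluorescence intensity change per second fitted from 20 to 320 s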). The following applies: Recombinant KvBeta, NADPH fluorescence decrease slope, 10 min; at 10 µM; stronger effect = lower value.
The target of test [8] is Alpha-2C adrenergic receptor (Homo sapiens) (UniProt P18825). As to the kind of experiment: modulators of alpha2C/GIRK thallium flux, primary screen, cell-based, HEK293 alpha2C/GIRK1/2 (AID 624;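 active = fluorescence slope after compound addition differing from the mean of all screened samples at 99.7% confidence, in either direction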;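 note: slope of fluorescence ratio to pre-addition baseline per second over 15 to 24 s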). The settings on record: thallium flux BTC fluorescence, at 10 µM, actives lie on both sides.
Test [9] is described as follows: inhibitors of larval lipid processing in zebrafish, primary screen, whole organism, PED6 fluorescence, gall bladder and intestine (AID 686;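 active = a full or partial loss of lipid-probe fluorescence in the fish gall bladder, intestine or both, judged by eye; inactive = no fluorescence loss, or compound toxic to the fish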;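 note: larvae 5 to 7 days old with five fish per well; signal comes from phospholipase A2 cleavage of quenched PED6 carried via bile; overnight exposure to compound and PED6 before scoring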). The settings on record: Zebrafish larvae PED6 lipid processing, fluorescence scoring; screened at 20 µM (by protocol).
The nature of test [10]: inhibitors of Chlamydomonas gravitaxis, primary screen, whole organism, Chlamydomonas reinhardtii, WT vs cilia-less mutant, absorbance, 96-well (AID 463189).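 Note: 0% = wild type cc124 cells in DMSO and 100% = ciliumless bld1 mutant cells.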 The settings on record: OD600 absorbance, 2 days, at 10 µM, stronger effect = higher value.
The nature of test [11]: inhibitors of Sendai virus-induced IRF3 signaling, primary screen, TLR/RLR signaling modifier project, cell-based, Sendai virus stimulus, luciferase, 10K MLSCN set (AID 602276;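 active = inhibition at or above 50% at 10 µM; inactive = inhibition below 50%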;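 note: firefly luciferase from ISG56 promoter only with Renilla not read in this screen; 0% = Sendai virus plus DMSO and 100% = medium plus DMSO without virus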). The following applies: HEK293 RL24 IRF3 luciferase reporter, at 10 µM, stronger effect = higher value. For orientation: Reporter assays use an easily measured gene product as a stand-in for the process of interest.

A short description of test [12]: inhibitors of poly I:C-induced TLR3 signaling, primary screen, cell-based, poly I:C stimulus, luciferase, 10K MLSCN set (AID 602277;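 active = inhibition of the reporter signal at or above 50%; inactive = inhibition below 50%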). The following applies: HEK293-TLR3 RL24 IRF3 luciferase reporter, at 10 µM, stronger effect = higher value.
The mark [13] stands for this setting: measured here: cell density z-score.
Setting [14] is: measured here: nuclear c-Myc green intensity z-score.
Where [15] appears, read: measured here: nuclear pErk red intensity z-score, stronger effect = higher value.

Alpha-2C adrenergic receptor (Homo sapiens), sequence (P18825 whole entry, looked up): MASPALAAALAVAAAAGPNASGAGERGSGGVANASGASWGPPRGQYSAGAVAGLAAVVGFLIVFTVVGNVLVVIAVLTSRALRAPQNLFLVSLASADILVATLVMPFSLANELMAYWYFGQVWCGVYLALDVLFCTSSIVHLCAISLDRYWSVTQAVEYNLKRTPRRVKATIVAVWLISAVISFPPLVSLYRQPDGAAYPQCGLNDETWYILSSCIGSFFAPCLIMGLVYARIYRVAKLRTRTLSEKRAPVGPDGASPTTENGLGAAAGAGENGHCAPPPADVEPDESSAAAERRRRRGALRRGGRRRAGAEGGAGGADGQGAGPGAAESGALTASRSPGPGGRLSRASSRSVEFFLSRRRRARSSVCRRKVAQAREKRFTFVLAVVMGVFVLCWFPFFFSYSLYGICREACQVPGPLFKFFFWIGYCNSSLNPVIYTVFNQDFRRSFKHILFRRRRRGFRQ
Voltage-gated potassium channel subunit beta-2 (Rattus norvegicus), sequence (P62483 whole entry, looked up): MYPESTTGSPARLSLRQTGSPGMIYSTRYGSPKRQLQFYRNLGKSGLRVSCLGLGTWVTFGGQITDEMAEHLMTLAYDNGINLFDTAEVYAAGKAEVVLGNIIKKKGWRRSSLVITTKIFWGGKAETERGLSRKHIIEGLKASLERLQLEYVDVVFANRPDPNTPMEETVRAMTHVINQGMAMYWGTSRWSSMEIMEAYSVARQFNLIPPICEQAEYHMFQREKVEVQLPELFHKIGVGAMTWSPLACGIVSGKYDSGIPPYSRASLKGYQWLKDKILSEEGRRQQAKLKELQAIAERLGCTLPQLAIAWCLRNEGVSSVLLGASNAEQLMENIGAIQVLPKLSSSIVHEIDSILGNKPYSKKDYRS
Dual specificity protein phosphatase 6 (Homo sapiens), sequence (Q16828 whole entry, looked up): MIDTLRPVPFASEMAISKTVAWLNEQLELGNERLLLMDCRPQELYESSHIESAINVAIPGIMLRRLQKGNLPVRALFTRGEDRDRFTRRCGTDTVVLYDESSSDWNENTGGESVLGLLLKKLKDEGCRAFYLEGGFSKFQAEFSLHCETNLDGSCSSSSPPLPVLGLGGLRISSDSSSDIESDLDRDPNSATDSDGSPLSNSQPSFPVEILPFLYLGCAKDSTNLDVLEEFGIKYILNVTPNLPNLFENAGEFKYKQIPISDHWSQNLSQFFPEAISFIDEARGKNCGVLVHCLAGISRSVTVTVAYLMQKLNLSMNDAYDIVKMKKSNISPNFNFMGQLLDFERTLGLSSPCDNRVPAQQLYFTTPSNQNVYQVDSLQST

With `CC(=O)OCC(=O)[C@@]1(O)CC[C@H]2[C@@H]3CCC4=CC(=O)CC[C@]4(C)[C@H]3[C@@H](O)C[C@@]21C`, in test [1], the cell count was found to be 652. The inhibition (in general, the relative decrease from the control value, in per cent) is 2.9% (inactive) in test [1]; -99.5% (inactive) in [3]; 10.2% (inactive) in test [5]; 17.2% (inactive) in [10]; 2.51% (inactive) in test [11]; 28.7% (inactive) in test [12]. Also, the inhibition of aggregation in test [2] is -9.2% (inactive). The values for the nuclei count in test [2] and in test [3] were 82.8% and 121%, respectively. The z-score in test [4] (setting [13]) was -2.38; in test [4] (setting [14]) it was 1.32; in [4] (setting [15]) it was 1.76. Also, the fluorescence slope in test [6] is -0.454 (inactive). Besides, in [7], the NADPH fluorescence slope was -5.2e-05 (inactive). Besides, the slope in test [8] is 0.00445 (inactive). Also, the result in test [9] was inactive.
Regarding `CCCCCCCC(=O)OCC(=O)[C@@]1(O)CC[C@H]2[C@@H]3CCC4=CC(=O)CC[C@]4(C)[C@H]3[C@@H](O)C[C@@]21C`, the cell count in test [1] was 531. Moreover, the inhibition in test [1] was -8.2% (inactive); in test [3], 3.4% (inactive); in [5], -8.38% (inactive); in [10], -10.8% (inactive); in [11], 15.2% (inactive); in [12], 49.5% (inactive). For the same molecule, in test [2], the inhibition of aggregation was -25.1% (inactive). Moreover, the nuclei count in test [2] worked out at 92.7%; in [3], 107%. Besides, the values for the z-score in [4] (setting [13]), in [4] (setting [14]) and in test [4] (setting [15]) were -0.552, -1.25 and -0.122, respectively. Besides, in [6], the fluorescence slope was -0.503 (inactive). Further, the NADPH fluorescence slope in [7] is -5.1e-05 (inactive). Also, the slope in test [8] is 0.0075 (inactive). In addition, the molecule was classed as inactive in test [9].
Consider `O=C(O)c1cc2cc(F)ccc2[nH]1`, for which the cell count in test [1] was 552. The inhibition in [1] was -0.9% (inactive); in test [3], -14.2% (inactive); in test [5], -5.24% (inactive); in test [10], -3.42% (inactive) and -23.2% (inactive); in test [11], 12.4% (inactive); in [12], 46.1% (inactive). The inhibition of aggregation in test [2] was -5.1% (inactive). In addition, the nuclei count in [2] came out at 95.6%; in test [3] it was 107%. Further, the z-score in test [4] (setting [13]) is 2.14; in [4] (setting [14]), -1.93; in [4] (setting [15]) it was -0.0855. Moreover, in test [6], the fluorescence slope is -0.457 (inactive). The NADPH fluorescence slope in [7] was -3.2e-05 (inactive). Moreover, the slope in test [8] is 0.00488 (inactive). Further, in test [9], the molecule was called inactive.
Consider `O=C1CSC(=Nc2ccc(O)cc2)N1c1ccc(O)cc1`, for which the cell count in [1] came to 380. For the same molecule, the inhibition in test [1] is -9.5% (inactive); in test [3], -49.6% (inactive); in test [5] it was 9.82% (inactive); in test [10], -9.81% (inactive); in test [11], 17.9% (inactive); in test [12], 25% (inactive). Besides, the inhibition of aggregation in [2] is 3.6% (inactive). Besides, the nuclei count in [2] was 95.8%; in test [3], 92.5%. The z-score in test [4] (setting [13]) was 1.48; in test [4] (setting [14]), 1.47; in test [4] (setting [15]), -2.2. Besides, the fluorescence slope in [6] is -0.463 (inactive). Moreover, in [7], the NADPH fluorescence slope is -0.000339 (inactive). Also, in test [8], the slope was 0.00571 (inactive). Further, the outcome in test [9] was inactive.
On to `CCN(CCCCOC(=O)c1ccc(OC)c(OC)c1)C(C)Cc1ccc(OC)cc1` (stereo not given), for which, in test [1], the cell count turned out to be 635. For the same molecule, the inhibition was -4.8% (inactive) in test [1]; -106% (inactive) in test [3]; 9.37% (inactive) in test [5]; 55.2% (active) in test [10]; -44.7% (inactive) in test [11]; 57.4% (active) in test [12]. For the same molecule, in [2], the inhibition of aggregation is -7.1% (inactive). In addition, the nuclei count in test [2] was determined as 96.1%; in test [3] it was 138%. Moreover, the z-score in test [4] (setting [13]) was 0.515; in test [4] (setting [14]), -0.208; in test [4] (setting [15]) it was -0.515. For the same molecule, in test [6], the fluorescence slope is -0.488 (inactive). Further, in test [7], the NADPH fluorescence slope is -7.4e-05 (inactive). The slope in test [8] is 0.00442 (inactive). Further, in test [9], the outcome was inactive.
